Test results taken from the antibiotic and cytotoxicity screens of Wong et al. (2023).
About 3,300 (8.5%) of roughly 39,000 compounds were called active. Many of the other results were omitted from the sample, so actives are more common in it than they were.

test system: HepG2; assay: cytotoxicity call (relative viability < 0.9); conditions: 10 µM

Row | Compound | cytotoxicity call
1 | C[C@H](CO)N1C[C@H](C)[C@@H](CN(C)Cc2ccc(C(=O)O)cc2)Oc2ccc(NC(=O)c3ccncc3)cc2C1=O | inactive
2 | CC(/C=C/C(=O)NO)=C\c1ccccc1OCc1cn(CCNC(=O)[C@@H](NS(=O)(=O)c2ccc(C)cc2)C(C)C)nn1 | inactive
3 | C[C@@H]1CCCCO[C@H](CN(C)Cc2ccc(C(F)(F)F)cc2)[C@@H](C)CN([C@H](C)CO)C(=O)c2cc(NS(C)(=O)=O)ccc2O1 | inactive
4 | COc1ccc(S(=O)(=O)Nc2ccc3c(c2)C(=O)N([C@H](C)CO)C[C@H](C)[C@H](CN(C)Cc2ccc(Cl)c(Cl)c2)OCCCC[C@H](C)O3)cc1 | inactive
5 | C[C@@H]1CN([C@@H](C)CO)C(=O)c2cc(NS(=O)(=O)c3cn(C)cn3)ccc2O[C@H]1CN(C)S(=O)(=O)c1cccs1 | active
6 | C[C@H](CO)N1C[C@H](C)[C@@H](CN(C)Cc2ccccc2)OCCCC[C@H](C)Oc2ccc(NS(=O)(=O)c3ccc(Cl)cc3)cc2C1=O | inactive
7 | C[C@H](CO)N1C[C@H](C)[C@H](CN(C)Cc2cccc(C(F)(F)F)c2)Oc2ncc(-c3ccc(F)cc3)cc2C1=O | inactive
8 | Cc1ccc(S(=O)(=O)Nc2ccc3c(c2)C(=O)N([C@@H](C)CO)C[C@@H](C)[C@@H](CN(C)S(=O)(=O)c2c(C)noc2C)O3)cc1 | inactive
9 | C[C@@H]1CCCCO[C@@H](CN(C)Cc2ccc(Cl)c(Cl)c2)[C@H](C)CN([C@H](C)CO)C(=O)c2cc(NC(=O)Nc3ccc(F)cc3)ccc2O1 | inactive
10 | NC(=O)NCC#Cc1ccc2c(c1)[C@]1(C(=O)N2)[C@H](c2ccc(OCCO)cc2)N2[C@H](c3ccccc3)[C@H](c3ccccc3)OC(=O)[C@H]2[C@@H]1C(=O)N1CCCCCCC1 | inactive
11 | C[C@@H]1CN([C@H](C)CO)C(=O)Cc2cc(NC(=O)Nc3ccc4c(c3)OCO4)ccc2O[C@@H]1CN(C)Cc1ccc(-c2ccccc2)cc1 | active
12 | O=C(N[C@@H](c1ccccc1)c1ccc2ccccc2n1)C1CCN(Cc2ccc(Cl)c(Cl)c2)CC1 | inactive
13 | COC(=O)CCc1c(c/2[nH]c1/C=C/1\N=C(/C=C/3\N=C(/C=C/4\N/C(=C2)[C@]2(C)[C@H](C(=O)OC)C(=CC=C42)C(=O)OC)C(=C3C=C)C)C(=C1CCC(=O)O)C)C | active
14 | COc1ccc2c3c([nH]c2c1)[C@H](CO)N(C[C@]13CCN(CC1)Cc1ccc(cc1)F)C(=O)Nc1ccc(cc1)F | active
15 | COc1ccc(S(=O)(=O)N[C@H]2CC[C@@H](CC(=O)N3CCC(Cc4ccccc4)CC3)O[C@@H]2CO)cc1 | inactive
16 | O=C(NCc1nc2ccccc2[nH]1)C1=C[C@H](c2ccc(Br)cc2)C[C@H](OCc2ccc(CO)cc2)O1 | inactive
17 | C[C@H](CO)N1C[C@H](C)[C@H](CN(C)Cc2ccc(Oc3ccccc3)cc2)Oc2ccc(NC(=O)CCCCCC(=O)Nc3ccccc3N)cc2CC1=O | inactive
